According to the supplement of paper PMC6555819:

Key:
Experiment in all cases: PBM binding z-score (relative to random genomic background probes); higher = stronger binding; sequences stand for … in GC…GCGATTGACAGCGTAGAATGAAGG
[1] = tested on: FXR:RXRa (NR concentration 270 nM, RXRa partner concentration 90 nM)
In short: (§1)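 Binding z-scores take random background probes as their reference. They come from custom Agilent 4×180K protein-binding microarrays incubated 1 h with ligand-free nuclear receptor dimers, with antibodies against each partner (one per run) detecting binding. Scanned fluorescence was regression-normalized.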

[2] = tested on: LXRa:RXRa (NR concentration 270 nM, RXRa partner concentration 90 nM)
In short: as §1

[3] = tested on: LXRa homodimer (NR concentration 270 nM)
In short: as §1

[4] = tested on: LXRb:RXRa (NR concentration 270 nM, RXRa partner concentration 90 nM)
In short: as §1

[5] = tested on: LXRb homodimer (NR concentration 270 nM)
In short: as §1

[6] = tested on: PPARa:RXRa (NR concentration 270 nM, RXRa partner concentration 90 nM)
In short: as §1

[7] = tested on: PPARg:RXRa (NR concentration 180 nM, RXRa partner concentration 90 nM)
In short: as §1

[8] = tested on: PPARg:RXRa 270nM:90nM, anti-RXR (NR concentration 270 nM, RXRa partner concentration 90 nM)
In short: as §1

[9] = tested on: PPARg:RXRa 30nM:10nM, anti-RXR (NR concentration 30 nM, RXRa partner concentration 10 nM)
In short: as §1

[10] = tested on: PPARg:RXRa 90nM:30nM, anti-RXR (NR concentration 90 nM, RXRa partner concentration 30 nM)
In short: as §1

[11] = tested on: PPARg:RXRa DBDmut IVT, anti-RXR (DBD mutation: RXRa K156A/R161A, NR concentration 270 nM, RXRa partner concentration 90 nM)
In short: as §1

[12] = tested on: PPARg:RXRa IVT, anti-PPARg (NR concentration 270 nM, RXRa partner concentration 90 nM)
In short: as §1

[13] = tested on: PPARg DBDmut:RXRa IVT, anti-PPARg (DBD mutation: PPARg1 K132A/R137A, NR concentration 270 nM, RXRa partner concentration 90 nM)
In short: as §1

[14] = tested on: PPARg DBDmut IVT, anti-PPARg (DBD mutation: PPARg1 K132A/R137A, NR concentration 270 nM)
In short: as §1

[15] = tested on: PPARg homodimer (NR concentration 180 nM)
In short: as §1

[16] = tested on: PXR:RXRa (NR concentration 270 nM, RXRa partner concentration 90 nM)
In short: as §1

[17] = tested on: PXR homodimer (NR concentration 270 nM)
In short: as §1

[18] = tested on: RARa:RXR (NR concentration 270 nM, RXRa partner concentration 90 nM)
In short: as §1

[19] = tested on: RARa homodimer (NR concentration 270 nM)
In short: as §1

[20] = tested on: RARb:RXRa (NR concentration 270 nM, RXRa partner concentration 90 nM)
In short: as §1

Sequence	PBM binding z-score [1]	PBM binding z-score [2]	PBM binding z-score [3]	PBM binding z-score [4]	PBM binding z-score [5]	PBM binding z-score [6]	PBM binding z-score [7]	PBM binding z-score [8]	PBM binding z-score [9]	PBM binding z-score [10]	PBM binding z-score [11]	PBM binding z-score [12]	PBM binding z-score [13]	PBM binding z-score [14]	PBM binding z-score [15]	PBM binding z-score [16]	PBM binding z-score [17]	PBM binding z-score [18]	PBM binding z-score [19]	PBM binding z-score [20]
ATATGTAGGTTAAGGGTCATTCAAGTTGGTTCGC	5.1	5.2	2.81	4.68	1.33	6.53	11.5	9.66	9.8	10.8	7.49	7.7	1.56	1.82	3.15	5.92	1.73	5.73	1.9	3.79
TCATTTAGGTAATACAGGTGAAAGTCGGCATCTA	1.6	1.41	0.774	1.47	1.18	2.02	0.962	2.92	4.52	3.72	3.53	3.29	1.53	1.6	1.72	1.06	0.701	1.43	2.03	1.07
GTTCGGAGGACAAGGTCAGAGCTTTGTCCGTAGA	1.57	1.48	-0.204	0.904	-0.834	2.16	0.427	1.29	-0.266	0.514	-0.0952	0.927	-0.706	-1.19	1.25	1.67	-0.41	2.17	-0.913	3.13
ACAGACAGGGGAGTGAAGGTAACTCAGCTGGACG	0.0883	0.0557	-0.294	0.312	0.211	0.211	0.82	0.301	-0.0675	0.442	-0.166	-0.191	0.22	-0.386	0.229	-0.136	0.147	-0.342	0.313	0.21
ACTGGCAGGCCAAGTTTGGGTCACTCAAACAAAG	0.314	0.00721	-0.384	0.727	-0.59	1.36	-0.374	-0.085	-0.662	-0.496	-0.444	0.61	-1.01	-1.29	0.0864	0.677	-0.347	1.4	-0.396	1.74
AGTCAAAGTTCAGGACGATGTAACGTAAAGCACG	3.6	3.59	0.938	1.8	0.134	3.05	4.28	4.75	1.92	3.68	-0.314	1.19	0.674	0.961	2.13	2.22	1.24	1.78	0.666	4.17
TCTTGTAGATCAACAGCAGGTTAAGAAAGATCGA	0.263	0.476	-0.0928	0.569	-0.319	0.609	-0.21	1.17	2.61	1.7	1.66	0.684	-0.0164	0.918	-0.793	0.178	-0.2	0.544	0.0361	0.0725
CGTCCAAGGTCAAGGTCAGTGATAGAGACTCGAA	7.73	5.59	1.52	4.55	0.758	6.02	6.2	6.15	2.73	4.98	3.79	4.5	1.28	0.138	4.99	5.05	1.18	5.44	2.41	5.73
GCTATTAGTTGAAAGGGCAAGCGAATGATTCTCG	0.532	0.54	-0.0155	0.379	-0.106	2.13	2.5	4.12	2.04	4.08	0.45	0.54	-0.251	0.055	1.28	0.469	0.0641	1.19	0.795	1.94
ATATTTAGGTTAGCTGGGGTCATTCAGACTAGGC	4.36	5.53	3.69	4.89	2.59	4.96	4.2	4.63	1.88	3.88	5.87	4.88	2.64	2.22	3.24	6.14	5.08	5.14	3.11	3.21
CCTCGCAGGACAGAAGGTCAGAGCTGTCCGCTTT	1.07	1.44	0.197	1.13	-0.678	1.86	-0.29	0.666	-0.929	0.0497	0.197	0.104	-2.21	-1.7	1.13	1.35	-0.203	1.84	-0.425	2.81
AGAATGAGGTTATACGTACATCAGGGAAGAAAGT	2.3	2.05	0.00405	1.58	0.14	3.24	2.46	2.42	0.777	1.66	2.47	2.41	1.28	1.19	0.736	1.28	0.643	1.82	0.483	1.5
CCTAGTTGGTCAATGTCACACACGCTATAGGTAC	0.436	0.678	0.613	1.1	1.1	0.77	1.17	0.745	0.448	0.257	1.5	1.6	1.25	1.28	1.57	0.71	0.574	0.851	1.91	1.4
TAGCCTAGGTAATGCGGGCCAGTATAGTGTCGGC	-1.49	-1.07	-0.66	-1.17	-1.38	-0.346	0.000474	-0.669	-0.676	-0.655	0.0726	0.795	-0.707	-0.721	-1.01	-0.858	-1.13	-0.925	-1.12	-0.447
